Records with an inconclusive call do not appear. Active and inactive are the calls of the source. The call rests on the fitted dose curve; in most records, active means well fitted curve in the direction sought with a large enough effect; inconclusive means small, poorly fitted or top-dose-only effect, or another doubt; inactive means no such curve, though single readings can be large; an effect the other way counts as inactive or inconclusive.

The nature of assay [1]: Quantitative High-Throughput drug screen in 47 multiple myeloma cell lines against the NCATS MIPE library collection: ARP1_JJKsccF8 cell viability assay (AID 1918928; further: nearly all actives have a fitted effect of over 40% in size). In short, it runs like this: (§1)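 ATP readout (CellTiter-Glo), 48 h drug incubation, 37 °C/5% CO2, 500 cells per well; normalisation to DMSO (100%) and media-only (0%) controls.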
Assay [2] can be described thus: Quantitative High-Throughput drug screen in 47 multiple myeloma cell lines against the NCATS MIPE library collection: Karpas620_DSMZ cell viability assay (AID 1918959). Further: nearly all actives have a fitted effect of over 30% in size. In short, it runs like this: (§2)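 Inhibition of cell viability is measured here. Each line was plated at 500 cells per well, treated with MIPE 4.0 drugs, kept 48 hours at 37C, then assayed for ATP content by CellTiter-Glo luminescence.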

The nature of assay [3]: Quantitative High-Throughput drug screen in 47 multiple myeloma cell lines against the NCATS MIPE library collection: KMM1_JCRB cell viability assay (AID 1918960). Further: nearly all actives have a fitted effect of over 30% in size. Summed up:
as §1

Assay [4] in a line: Quantitative High-Throughput drug screen in 47 multiple myeloma cell lines against the NCATS MIPE library collection: Karpas417_ECACC cell viability assay (AID 1918961). As to conditions: Karpas417 myeloma viability, CellTiter-Glo ATP luminescence, 48 h; viability (% of DMSO): at 45.8 µM (top of the series). Summed up: (§3)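 qHTS of the MIPE 4.0 collection: 500 myeloma cells/well, 48 h drug exposure at 37C in 5% CO2, then CellTiter-Glo for 5 min at room temperature before luminescence reading.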

Assay [5] in a line: Quantitative High-Throughput drug screen in 47 multiple myeloma cell lines against the NCATS MIPE library collection: JIM3_ECACC cell viability assay (AID 1918963; further: nearly all actives have a fitted effect of over 35% in size). In short, it runs like this:
as §2

Assay [6] is described as follows: Quantitative High-Throughput drug screen in 47 multiple myeloma cell lines against the NCATS MIPE library collection: JIM1_ECACC cell viability assay (AID 1918964). Summed up:
(§4)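 CellTiter-Glo ATP luminescence gave viability after 48 h compound treatment at 37C of 500 multiple myeloma cells per well. Normalisation used DMSO-only wells as 100% and media-only wells as 0% viability; primary qHTS of approved and investigational drugs.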

A short description of assay [7]: Quantitative High-Throughput drug screen in 47 multiple myeloma cell lines against the NCATS MIPE library collection: INA6_PLB cell viability assay (AID 1918965; further: nearly all actives have a fitted effect of over 55% in size). In short, it runs like this: as §3
Assay [8] is described as follows: Quantitative High-Throughput drug screen in 47 multiple myeloma cell lines against the NCATS MIPE library collection: JJN3_DSMZ cell viability assay (AID 1918966; further: nearly all actives have a fitted effect of over 50% in size). Summed up: as §4
A short description of assay [9]: Quantitative High-Throughput drug screen in 47 multiple myeloma cell lines against the NCATS MIPE library collection: KHM11_PLB cell viability assay (AID 1918962). Further: nearly all actives have a fitted effect of over 35% in size. Summed up: as §2
The nature of assay [10]: Quantitative High-Throughput drug screen in 47 multiple myeloma cell lines against the NCATS MIPE library collection: ARD_JJKsccE7 cell viability assay (AID 1918929). In short, it runs like this:
as §4
Potency means the concentration at half of the fitted maximal effect.

With `CCOC(=O)[C@H](CCc1ccccc1)N[C@H]1CS[C@H](c2cccs2)CN(CC(=O)O)C1=O`, the Potency in assay [1] is 11.8 µM (active); in assay [2], 4.69 µM (active); in assay [3], 1.05 µM (active); in assay [4], 0.264 µM (active); in assay [6], 1.32 µM (active); in assay [7], 2.96 µM (active). Also, the Potency in [8] is 16.6 µM (active). Moreover, the Potency entry in assay [5] is “inactive”.

Regarding `NC(=O)c1cccnc1`, the Potency entry in [1], in [2], in assay [3], in [5] and in [6] was “inactive” throughout.

Turning to `CCCOc1ccc(C(=O)OCCN(CC)CC)cc1N`, the Potency entry in assay [1], in assay [2], in assay [3], in assay [5], in assay [7] and in [8] was “inactive” each time.

`Cc1onc(-c2ccccc2Cl)c1C(=O)N[C@@H]1C(=O)N2[C@@H]1SC(C)(C)[C@@H]2C(=O)O`: the Potency entry in assay [1], in assay [2], in assay [9] and in assay [5] was “inactive” in each case.

As for `CC(=O)Oc1ccccc1C(=O)Nc1ncc([N+](=O)[O-])s1`, the Potency in assay [1] was 34 µM (active); in assay [2], 12.1 µM (active); in assay [3], 8.55 µM (active); in assay [9], 21.5 µM (active); in assay [5], 17.1 µM (active); in assay [6], 27 µM (active). Moreover, the figures for the Potency in assay [7] and in [8] were 17.1 µM (active) and 30.3 µM (active), respectively.

Take `CC1=NN(c2ccccc2)C(=O)C1`: the Potency entry in [1], in [2], in assay [3], in assay [5] and in assay [6] was “inactive” throughout. Moreover, in [7], the Potency is 13.2 µM (active).

With `Cc1cccc(Nc2ccncc2S(=O)(=O)NC(=O)NC(C)C)c1`, the Potency entry in [1], in [2], in [3], in assay [9], in assay [5] and in [6] was “inactive” throughout. For the same compound, the Potency in [8] is 20.9 µM (active).

Regarding `N=C(N)c1ccc(OCCCCCOc2ccc(C(=N)N)cc2)cc1`, the Potency is 16.6 µM (active) in assay [1]; 5.26 µM (active) in assay [3]; 3.32 µM (active) in assay [9]; 3.72 µM (active) in assay [7]; 16.6 µM (active) in assay [8]. Further, the Potency result in [10] and in assay [6] was “inactive” throughout.

In the case of `COc1ccc2c(c1)c(CC(=O)OCC(=O)O)c(C)n2C(=O)c1ccc(Cl)cc1`, the Potency result in assay [1], in assay [2], in assay [3], in [5], in assay [6] and in assay [8] was “inactive” throughout.

For `COc1ccccc1OCC(O)COC(N)=O` (stereo not given), the Potency entry in assay [1], in assay [2], in assay [3], in [9], in [5] and in assay [6] was “inactive” throughout.

Turning to `Cc1oc(=O)oc1CN1CCN(c2cc3c(cc2F)c(=O)c(C(=O)O)c2n3C(C)S2)CC1` (stereo not given), the Potency in assay [1] and in assay [8] was 14.8 µM (active) throughout. The Potency entry in assay [2], in assay [3], in [9], in assay [5] and in assay [6] was “inactive” each time.

For the compound `CNC1CCCN(c2c(F)cc3c(=O)c(C(=O)O)cn(C4CC4)c3c2OC)C1` (stereo not given), the Potency entry in assay [1], in assay [10], in assay [9], in assay [5] and in assay [6] was “inactive” in each case.

Turning to `CCOc1cc(N)c(Cl)cc1C(=O)NCC1CN(Cc2ccc(F)cc2)CCO1` (stereo not given), the Potency result in [1], in assay [2], in assay [3], in [5] and in assay [8] was “inactive” each time.

Regarding `CC(=O)CC(c1ccccc1)c1c(O)c2ccccc2oc1=O` (stereo not given), the Potency result in assay [1], in assay [2], in [3], in assay [9] and in assay [5] was “inactive” each time.

Take `NC(=O)N1c2ccccc2CC(=O)c2ccccc21`: the Potency entry in assay [1], in assay [2], in [3], in assay [5] and in assay [6] was “inactive” in each case.

For the compound `O=c1cc(O)c(Cl)c[nH]1`, the Potency entry in assay [1], in [9] and in assay [5] was “inactive” throughout. In addition, the Potency in [10] is 7.43 µM (active); in assay [6] it was 6.62 µM (active).

Regarding `O=C(O)c1cn(C2CC2)c2cc(N3CCNCC3)c(F)cc2c1=O`, the Potency result in assay [1], in [2], in [3], in assay [5], in assay [6] and in assay [8] was “inactive” in each case.

On to `Cn1nnc2c(C(N)=O)ncn2c1=O`, for which the Potency result in assay [1], in [2], in [3], in assay [9], in assay [5] and in assay [6] was “inactive” each time. Besides, in assay [8], the Potency result was “inactive”.

For `CC(C)(C)C(=O)OCOP(=O)(COCCn1cnc2c(N)ncnc21)OCOC(=O)C(C)(C)C`, the Potency in assay [1] is 0.833 µM (active); in [2], 16.6 µM (active); in assay [3], 11.8 µM (active); in assay [9] it was 0.935 µM (active); in [5] it was 2.64 µM (active); in assay [6], 2.64 µM (active). Further, the Potency in assay [7] is 0.743 µM (active); in assay [8] it was 0.526 µM (active).

`Cc1ccc(S(=O)(=O)N[C@@H](Cc2ccccc2)C(=O)CCl)cc1`: the Potency is 20.9 µM (active) in [1]; 11.8 µM (active) in [2]; 13.2 µM (active) in [3]; 16.6 µM (active) in assay [9]; 13.2 µM (active) in [5]; 5.9 µM (active) in [7]. Further, in [8], the Potency was 18.7 µM (active).

Regarding `Nc1nc(=S)c2[nH]cnc2[nH]1`, the Potency is 1.32 µM (active) in [1], 4.18 µM (active) in [9], 9.35 µM (active) in assay [5] and 4.69 µM (active) in assay [8]. For the same compound, the Potency result in assay [2] and in [3] was “inactive” throughout.

In the case of `Cc1ncc([N+](=O)[O-])n1CCO`, the Potency result in assay [1], in assay [2], in assay [3], in assay [5], in assay [7] and in assay [8] was “inactive” throughout.

Turning to `NC(=O)c1cccc(N)c1`, the Potency entry in assay [1], in [2], in [3] and in [5] was “inactive” each time.

On to `CCCc1cc(C(N)=S)ccn1`, for which the Potency entry in assay [1], in assay [2], in assay [9], in [5], in assay [6] and in assay [7] was “inactive” each time. Also, in assay [8], the Potency result was “inactive”.

On to `CN(C)c1ccc(C(=C2C=CC(=[N+](C)C)C=C2)c2ccc(N(C)C)cc2)cc1`, for which the Potency in assay [1] is 0.166 µM (active); in assay [9], 0.0166 µM (active); in assay [6], 0.105 µM (active); in assay [8] it was 0.0187 µM (active).

The values are drawn from PubChem BioAssay (NCATS).
